Screens deposited in PubChem BioAssay by Broad Institute.
The entries come from a sample that favours hits as a whole.
miR-122 inh = miR-122 suppressors via Renilla sensor increase, primary screen, cell-based, Huh7 psiCHECK-miR122, Renilla luciferase, single point; activation, % at 12.5 µM; 340,000 tested, 0.14% active; AID 623901, 2012; 48 h;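 active means mean activation of 30% or more, with every replicate also reaching 30%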;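 further: 0% = median of neutral control wells and 100% = median of positive control wells; higher luciferase signal means stronger suppression of miR-122 activity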
* marks the source's active call; other numbers are inactive results.

SMILES	miR-122 inh
COc1ccc(NC(=O)CN(C)C(=O)/C=C/c2ccc(OCc3ccccc3)cc2)cc1	42.9*
C[C@H]1CN([C@@H](C)CO)C(=O)c2cc(-c3ccc(F)cc3)cnc2O[C@H]1CN(C)Cc1ccc(C(=O)O)cc1	-26.8
C[C@@H]1CN([C@@H](C)CO)S(=O)(=O)c2ccc(C#CC3(O)CCCC3)cc2O[C@H]1CN(C)C(=O)Nc1ccc(F)cc1	-2.4
CO[C@H]1CN(C)C(=O)c2ccc(NC(=O)Nc3cccc(F)c3)cc2OC[C@@H](C)N(C)C[C@H]1C	-1.6
COc1cc(Cl)cc(/C=N\NC(=O)c2ccc3c(c2)OCO3)c1O	40.5*
COc1ccccc1C#Cc1cnc2c(c1)C(=O)N([C@H](C)CO)C[C@H](C)[C@@H](CN(C)C(=O)c1ccc3c(c1)OCO3)O2	34.8*
CC(=O)N(C[C@@H]1N[C@@H](CO)[C@H]1c1ccc(-c2ccccc2)cc1)C(C)C	66.7*
C[C@H](O)C#Cc1ccc2c(c1)O[C@H](CN(C)Cc1ccc(-c3ccccc3)cc1)[C@@H](C)CN([C@H](C)CO)S2(=O)=O	48.6*
CCC(=O)Nc1ccc2c(c1)OC[C@H](C)N(CCC(F)(F)F)C[C@@H](C)[C@@H](OC)CN(C)C2=O	0.7
C/C=C/c1ccc2c(c1)O[C@@H](CN(C)Cc1ccccc1F)[C@H](C)CN([C@@H](C)CO)S2(=O)=O	0.5
C[C@H]1CN([C@@H](C)CO)C(=O)c2cc(-c3cccc(C(=O)N(C)C)c3)cnc2O[C@H]1CN(C)S(=O)(=O)c1ccc(F)cc1	-4.1
CC(C)C(=O)Nc1ccc2c(c1)C(=O)N(C)[C@H]1CC[C@H](CC(=O)NCc3cccc(F)c3)O[C@H]1CO2	-440.0
COc1cccc(S(=O)(=O)N(C)C[C@H]2Oc3ncc(C#CCC(C)C)cc3C(=O)N([C@H](C)CO)C[C@H]2C)c1	0.4
CCCC#Cc1cnc2c(c1)C(=O)N([C@@H](C)CO)C[C@H](C)[C@@H](CN(C)C(=O)Cc1ccccc1)O2	-6.4
CCCNC(=O)N(C)C[C@H]1Oc2ncc(C#CC(C)C)cc2C(=O)N([C@H](C)CO)C[C@@H]1C	7.4
CO[C@@H]1CN(C)C(=O)c2cc(NC(=O)C3CCOCC3)ccc2OC[C@@H](C)N(C)C[C@@H]1C	-1.8
C[C@H]1CN([C@@H](C)CO)C(=O)c2cc(C#Cc3ccccc3F)cnc2O[C@@H]1CN(C)C(=O)C1CCOCC1	-2.5
C[C@@H]1CN([C@@H](C)CO)C(=O)c2cccc(NC(=O)c3ccc(-c4nccs4)cc3)c2O[C@H]1CN(C)Cc1ccc2c(c1)OCO2	37.6*
C[C@H]1CN([C@@H](C)CO)C(=O)c2cc(-c3cccc(F)c3)cnc2O[C@@H]1CN(C)CC1CCCC1	1.6
CC(C)C#Cc1ccc2c(c1)O[C@H](CN(C)C(=O)c1ccccc1)[C@@H](C)CN([C@H](C)CO)S2(=O)=O	-35.4
C[C@@H]1CN([C@@H](C)CO)S(=O)(=O)c2ccc(C#C[C@@H](C)O)cc2O[C@H]1CN(C)Cc1ccc(-c2ccccc2)cc1	41.2*
COCC(=O)N(C)C[C@@H]1Oc2ncc(C#Cc3ccncc3)cc2C(=O)N([C@@H](C)CO)C[C@H]1C	-0.5
CCOc1ccc2nc(NS(=O)(=O)c3cccs3)sc2c1	33.9*
C[C@H]1CN([C@@H](C)CO)C(=O)c2cc(-c3ccccc3)cnc2O[C@H]1CN(C)C(=O)c1cccnc1	0.2
CO[C@@H]1CN(C)C(=O)c2cc(NS(=O)(=O)c3ccccc3)ccc2OC[C@H](C)N(C)C[C@H]1C	1.4
SMILES	miR-122 inh
C[C@@H]1CN([C@@H](C)CO)S(=O)(=O)c2ccc(C3=CCCCC3)cc2O[C@@H]1CN(C)C(=O)CC1CC1	-3.3
C[C@H]1CN([C@@H](C)CO)C(=O)c2cc(/C=C/c3ccccc3)cnc2O[C@H]1CN(C)C(=O)C1CCC1	4.6
CCS(=O)(=O)Nc1ccc2c(c1)C(=O)N(C)C[C@H](OC)[C@@H](C)CN[C@@H](C)CO2	-2.7
CCCC(=O)Nc1ccc2c(c1)C(=O)N(C)C[C@H](OC)[C@@H](C)CN[C@@H](C)CO2	4.4
COc1cccc(C#Cc2ccc3c(c2)O[C@H](CN(C)C(C)=O)[C@@H](C)CN([C@H](C)CO)S3(=O)=O)c1	-13.0
C[C@@H]1CN([C@@H](C)CO)S(=O)(=O)c2ccc(C#Cc3ccccn3)cc2O[C@@H]1CN(C)Cc1ccc(F)cc1	-2.9
C[C@H]1CN([C@@H](C)CO)C(=O)c2cccc(NC(=O)Nc3ccccc3)c2O[C@@H]1CN(C)Cc1ccc(C(=O)Nc2ccccc2N)cc1	-152.9
COc1ccc(C#Cc2ccc3c(c2)O[C@@H](CN(C)C(=O)NC2CCCCC2)[C@@H](C)CN([C@@H](C)CO)S3(=O)=O)cc1	-12.8
CCCN(C)C[C@H]1Oc2ncc(-c3ccccc3OC)cc2C(=O)N([C@@H](C)CO)C[C@@H]1C	3.1
C[C@@H](O)C#Cc1cnc2c(c1)C(=O)N([C@@H](C)CO)C[C@H](C)[C@H](CN(C)C(=O)CN(C)C)O2	1.6
C[C@@H]1CN([C@H](C)CO)C(=O)c2cc(N(C)C)ccc2O[C@@H]1CN(C)Cc1ccc(C(=O)Nc2ccccc2N)cc1	-220.4
C[C@H](CO)N1C[C@H](C)[C@H](CN(C)C(=O)c2ccccc2F)Oc2ncc(C#Cc3ccc(F)cc3)cc2C1=O	-5.7
COc1cccc(C#Cc2ccc3c(c2)O[C@@H](CN(C)S(=O)(=O)c2ccccc2F)[C@@H](C)CN([C@@H](C)CO)S3(=O)=O)c1	1.4
CC(C)CC#Cc1cnc2c(c1)C(=O)N([C@H](C)CO)C[C@H](C)[C@@H](CN(C)C(=O)Nc1ccccc1F)O2	3.1
COc1cccc(CNC(=O)C[C@@H]2CC[C@H]3[C@H](COc4ccc(NS(=O)(=O)c5ccccc5F)cc4C(=O)N3C)O2)c1	36.7*
CC(C)NC(=O)N(C)C[C@H]1Oc2cc(C3=CCCCC3)ccc2S(=O)(=O)N([C@H](C)CO)C[C@@H]1C	-24.8
C[C@@H]1CN([C@@H](C)CO)C(=O)c2cc(Br)cnc2O[C@H]1CN(C)Cc1cccc(F)c1	3.5
COc1ccc(-c2ccc(C#N)c(OC(=O)c3c(Cl)cccc3Cl)n2)cc1	31.8*
C[C@H]1CN([C@@H](C)CO)S(=O)(=O)c2ccc(Br)cc2O[C@H]1CN(C)C(=O)CC1CC1	3.5
CC(C)NC(=O)N(C)C[C@@H]1Oc2cc(C3=CCCCC3)ccc2S(=O)(=O)N([C@@H](C)CO)C[C@@H]1C	1.3
N=c1c2c(-c3ccccc3)c(-c3ccccc3)n(Cc3ccco3)c2ncn1CCO	43.2*
COC(=O)C[C@H]1CC[C@@H]2[C@@H](COc3ccc(NC(=O)c4cnccn4)cc3C(=O)N2C)O1	36.7*
C[C@@H]1CN([C@H](C)CO)C(=O)c2cc(C#Cc3ccccn3)cnc2O[C@H]1CN(C)Cc1cncnc1	-0.2
COc1ccc(-c2ccc3c(c2)O[C@H](CN(C)C(=O)c2ccccc2F)[C@H](C)CN([C@@H](C)CO)S3(=O)=O)cc1	12.9
CCN(Cc1ccccc1)C(=O)c1[nH]c2ccc(OC)cc2c1C	-125.2
CCC(=O)N(C)C[C@H]1Oc2cc(C#C[C@@H](C)O)ccc2S(=O)(=O)N([C@@H](C)CO)C[C@@H]1C	6.7
CO[C@H]1CN(C)C(=O)c2ccc(NC(=O)NC(C)C)cc2OC[C@@H](C)NC[C@H]1C	-13.2
